According to PubChem BioAssay AID1498 (National Center for Advancing Translational Sciences (NCATS), 2009):
Results filed as inconclusive are left out. Activity calls are given as the source filed them. The call rests on the fitted dose curve.

Test: Confirmation Concentration-Response Assay for Modulators of Lamin A Splicing
Conditions: HeLa lamin A splicing GFP/RFP minigene, Acumen, 48 h; RFP activity: RFP channel at top concentration, at 46.1 µM; ratio activity: GFP/RFP ratio at top concentration, at 46.1 µM; series mostly up to 46.1 µM; GFP activity change, negative = decrease: at the top concentration
Description: NCGC Assay Overview: Hutchinson-Gilford Progeria Syndrome (HGPS) is a pediatric premature aging disease caused by a spontaneous mutation in the lamin A/C (LMNA) gene. The mutation activates a cryptic splice site in the LMNA pre-mRNA which results in production of a pre-lamin A protein that cannot be processed properly. The mutant protein accumulates in the nucleus and negatively affects numerous cellular functions. Correction of the splicing defect in HGPS patient cells using a targeted oligonucleotide (exo11) leads to reversal of the cellular disease phenotypes. To identify small molecule modulators of aberrant LMNA splicing, a homogenous assay was constructed in HeLa cells that used a GFP containing minigene to report on correction of aberrant splicing in lamin A and a RFP (DsRed2) to report on cell viability, uniformity and nonspecific effects on the assay signal. This assay was adapted to laser-scanning microplate cytometry (Acumen, TTP Labtech) where miniaturization of the assay to a 1,536-well plate format was possible. Select compounds active in the primary screen (AID 1487) were chosen for confirmation based on potency, efficacy, SAR and activity in other assays in PubChem and at NCGC. References: Bowen, W. P.; Wylie, P. G. Application of Laser-Scanning Fluorescence Microplate Cytometry in High Content Screening. Assay Drug Dev Technol 2006;4:209-221. Scaffidi P, Misteli T. Reversal of the cellular phenotype in the premature aging disease Hutchinson-Gilford progeria syndrome. Nat. Med. 2005;11:440-445.
NCGC Assay Protocol Summary: Reagents/Controls: Stable clones expressing DsRed2 and lamin A-EGFP were generated by Cell and Molecular Technologies in S3 HeLa cells. HeLa cells were prepared for the assay when they were 70-90% confluent. The cells were counted and resuspended in Opti-MEM I (no phenol red; Gibco), 2% FBS, 1% penicillin/ streptomycin (Gibco) at concentration of 120 cells/uL concentration. The suspension was passed through a Falcon basket filter with pore size 40um (Beckton Dickson). Control titrations: column […] 1536-well plate contained a sixteen point titration (1:2 dilutions) in duplicate of ancitabine (Sigma: A8598) beginning at 40 uM final concentration. Column 2 contained a sixteen point titration (1:2 dilutions) of cycloheximide beginning at 1.4 mM final concentration. Column 3 contained ancitabine at 40 uM and column 4 contained was the vehicle control (0.5% DMSO final concentration). Assay Steps: 5 uL of HeLa cells were plated in Aurora LoBase black clear bottom (cyclic-olefin polymer) 1536-well plates at a final density of 600 cells/well. Controls and library compounds were added with a 1536-well pin array using the Kalypsys pin-tool. The plates were then incubated for 48 hrs in a cell-culture incubator (37 °C; 5% CO2, 98% humidity). Following incubation the plates were read on the Acumen Explorer using the 488 nm laser. Data was collected on objects between 10 and 100 um in size. Cell objects were defined by a 15 um width x 10 um depth filter. The ratio of the total object intensity in PMT1 (500-530 nm emission; GFP) over PMT3 (575-640 nm emission; RFP) was calculated for analysis. Keywords: NIH Roadmap, MLSCN, MLI, MLSMR, qHTS, NCGC, lamin A, Progeria, RNA splicing.

SMILES | ratio activity | RFP activity | GFP activity change, negative = decrease
CC(C)(C)n1nnnc1C(c1ccc2ncccc2c1)N1CCSCC1 (stereo not given) | -14.8% | -8.12% | -12.4% (inactive)
O=C(CCCN1CC=C(n2c(=O)[nH]c3ccccc32)CC1)c1ccc(F)cc1 | -13.7% | -6.45% | -20.4% (inactive)
Cc1ccc(S(=O)(=O)N(CC(=O)Nc2ccccc2C(=O)O)c2cccc(Cl)c2C)cc1 | -14.3% | 26.8% | 7.34% (inactive)
Cc1noc(C)c1-c1ccc2ncnc(NCc3ccc(C(C)(C)C)cc3)c2c1 | -12.9% | -7.69% | -6.32% (inactive)
Cc1nc2ccc(NC(=O)c3ccc(Cl)c(S(=O)(=O)N(C)c4ccccc4)c3)cc2s1 | -11.5% | -26.7% | -33.3% (inactive)
